# The whole screen tested about 39,000 compounds, of which about 3,300 (8.5%) were called active. What follows is part of a selection rich in actives, with near analogues and random picks from the rest.
# Test system: HepG2
# Assay: cytotoxicity call (relative viability < 0.9)
# Details: 10 µM
row,Compound,cytotoxicity call
1,Nc1ccn([C@@H]2O[C@H](CO)[C@@H](O)[C@H]2O)c(=O)n1,inactive
2,CN(C)CC(=O)N[C@H]1CC[C@H](CCNS(=O)(=O)c2ccccc2)O[C@@H]1CO,inactive
3,C[C@H]1CN([C@@H](C)CO)C(=O)Cc2cc(NS(C)(=O)=O)ccc2O[C@H]1CN(C)Cc1ccc(C(=O)O)cc1,inactive
4,C[C@@H]1CN([C@H](C)CO)C(=O)Cc2cc(NC(=O)C3CCCCC3)ccc2O[C@H]1CN(C)Cc1ccc(C(F)(F)F)cc1,inactive
5,Cc1c(C(=O)Nc2ccc(Oc3ccnc4cc(OCC(C)(C)O)ccc34)c(F)c2)c(=O)n(-c2ccccc2)n1C,inactive
6,COc1ccc([Si](C)(C)[C@H]2[C@H](CC(=O)N(CCO)Cc3ccccc3)O[C@@]3(C(=O)N(Cc4cccc(N5CCOC5=O)c4)c4ccccc43)[C@@H]2C)cc1,inactive
7,COc1ccc(S(=O)(=O)N(C)C[C@@H]2Oc3c(NC(=O)c4cnccn4)cccc3C(=O)N([C@@H](C)CO)C[C@H]2C)cc1,inactive
8,C[C@@H]1CN([C@H](C)CO[Si](C)(C)C(C)(C)C)C(=O)c2cc(NC(=O)Nc3ccccc3)ccc2O[C@@H](C)CCCCO[C@H]1CN(C)S(=O)(=O)c1ccc(F)cc1,inactive
9,CCC(=O)NCCC1CCc2ccc3c(c21)CCO3 (stereo not given),active
10,C[C@@H]1CN([C@H](C)CO)S(=O)(=O)c2ccc(C#Cc3cccnc3)cc2O[C@@H]1CN(C)C(=O)Nc1ccc2c(c1)OCO2,inactive
11,C[C@@H]1CN([C@@H](C)CO)C(=O)c2cc(NS(=O)(=O)c3ccccc3)ccc2O[C@@H](C)CCCCO[C@@H]1CN(C)S(=O)(=O)c1cn(C)cn1,inactive
12,COc1cc(C=CC(=O)O)ccc1O,inactive
13,CC1(C)CC(=O)c2c(C(F)(F)F)nn(-c3ccc(C(N)=O)c(O[C@H]4CC[C@H](N)CC4)c3)c2C1,inactive
14,CCOC(=O)N(C)C[C@@H]1OCc2cn(nn2)CCCC(=O)N([C@H](C)CO)C[C@@H]1C,inactive
15,C[C@@H]1CN([C@@H](C)CO)S(=O)(=O)c2ccc(C#C[C@@H](C)O)cc2O[C@@H]1CN(C)C(=O)Nc1ccccc1,inactive
16,C[C@@H]1CCCCO[C@H](CN(C)S(=O)(=O)c2ccccc2)[C@H](C)CN([C@@H](C)CO)C(=O)c2cc(NC(=O)Nc3ccc(C(F)(F)F)cc3)ccc2O1,active
17,C[C@@H]1CCCCO[C@H](CN(C)Cc2ccc(C(F)(F)F)cc2)[C@H](C)CN([C@@H](C)CO)C(=O)c2cc(NS(=O)(=O)c3ccc(F)cc3)ccc2O1,inactive
18,COC(=O)Nc1nc2ccc(Sc3ccccc3)cc2[nH]1,active
19,CC(C)NC(=O)N(C)C[C@@H]1Oc2ccc(NC(=O)NC3CCCCC3)cc2C(=O)N([C@@H](C)CO)C[C@H]1C,inactive
20,COc1ccc(NC(=O)N(C)C[C@H]2OCCCC[C@H](C)Oc3ccc(NC(=O)Nc4ccccc4)cc3C(=O)N([C@@H](C)CO)C[C@@H]2C)cc1,inactive
21,COCCOC(=O)N1C(=O)[C@@]2(c3cc(C#CC4=CCCCC4)ccc31)[C@H](C(=O)N1CCc3cc(OC)c(OC)cc3C1)[C@H]1C(=O)O[C@H](c3ccccc3)[C@H](c3ccccc3)N1[C@@H]2c1ccc(O)cc1,inactive
22,C[C@H]1CN([C@@H](C)CO)C(=O)Cc2cc(NC(=O)Nc3cccc4ccccc34)ccc2O[C@H]1CN(C)S(=O)(=O)c1ccc(F)cc1,inactive
23,O=C(N[C@@H](c1ccc(-c2ccccc2)cc1)c1cnccn1)C1CCN(CCCOc2ccccc2)CC1,active
24,C[C@H]1CN([C@@H](C)CO)C(=O)c2cccc(NC(=O)c3ccc(-c4nccs4)cc3)c2O[C@@H]1CN(C)CC1CCCCC1,inactive

row,Compound,cytotoxicity call
1,CC(=O)OC1CCC2(C)C(CCC3(C)C2CC=C2C4CC(C)(C)CCC4(C(=O)O)CCC23C)C1(C)C (stereo not given),inactive
2,C[C@@H]1CCCCO[C@@H](CN(C)Cc2ccc3c(c2)OCO3)[C@H](C)CN([C@H](C)CO)C(=O)c2cc(NS(=O)(=O)c3ccc(Cl)cc3)ccc2O1,active
3,C[C@H]1CCCCO[C@@H](CN(C)C(=O)NC2CCCCC2)[C@@H](C)CN([C@@H](C)CO)C(=O)c2cc(NS(=O)(=O)c3cccs3)ccc2O1,inactive
4,CN(C)Cc1c(C(=O)N/N=C/c2ccncc2)nnn1-c1nonc1N,active
5,C[C@H](CO)N1C[C@H](C)[C@@H](CN(C)S(=O)(=O)c2ccc(F)cc2)OCCCC[C@H](C)Oc2ccc(NC(=O)Nc3ccc(F)cc3)cc2C1=O,inactive
6,CCCN(C)C[C@H]1OCCCC[C@@H](C)Oc2ccc(NC(=O)NC3CCCCC3)cc2C(=O)N([C@@H](C)CO)C[C@H]1C,inactive
7,C[C@@H]1CCCCO[C@H](CN(C)Cc2ccc(Cl)c(Cl)c2)[C@H](C)CN([C@@H](C)CO)C(=O)c2cc(NS(C)(=O)=O)ccc2O1,active
8,Cc1noc(C)c1NC(=O)N(C)C[C@@H]1Oc2ccc(NC(=O)Nc3cccc4ccccc34)cc2C(=O)N([C@H](C)CO)C[C@@H]1C,inactive
9,Cc1noc(C)c1S(=O)(=O)N(C)C[C@H]1OCCCC[C@H](C)Oc2ccc(NC(=O)Nc3cccc4ccccc34)cc2C(=O)N([C@H](C)CO)C[C@H]1C,inactive
10,C[C@H]1CCCCO[C@H](CN(C)S(=O)(=O)c2cccs2)[C@@H](C)CN([C@@H](C)CO)C(=O)c2cc(NC(=O)Nc3ccc(C(F)(F)F)cc3)ccc2O1,inactive
11,C[C@@H]1CCCCO[C@H](CN(C)Cc2ccc(Cl)c(Cl)c2)[C@@H](C)CN([C@@H](C)CO)C(=O)c2cc(NS(=O)(=O)c3ccc(Cl)cc3)ccc2O1,active
12,Cc1cc(C(=O)Nc2cccc3c2O[C@H](CN(C)Cc2ccc4c(c2)OCO4)[C@@H](C)CN([C@H](C)CO)C3=O)n(C)n1,inactive
13,C[C@H](CO)N1C[C@H](C)[C@@H](CN(C)S(C)(=O)=O)Oc2ccc(NC(=O)C3CCCCC3)cc2CC1=O,inactive
14,O=c1c(O)c(-c2ccccc2)oc2cc(O)ccc12,inactive
15,COc1ccc(NC(=O)N(C)C[C@H]2Oc3ccc(NC(=O)C4CC4)cc3CC(=O)N([C@H](C)CO)C[C@@H]2C)cc1,inactive
16,COc1ccc(S(=O)(=O)N(C)C[C@@H]2Oc3ccc(NS(=O)(=O)c4ccc(F)cc4)cc3C(=O)N([C@H](C)CO)C[C@@H]2C)cc1,inactive
17,Cc1ccc(S(=O)(=O)N(C)C[C@H]2OCCCC[C@H](C)Oc3ccc(NC(=O)C4CCCCC4)cc3C(=O)N([C@H](C)CO)C[C@H]2C)cc1,inactive
18,C[C@H]1CN([C@@H](C)CO)C(=O)c2cc(NC(=O)CCCN(C)C)ccc2O[C@@H]1CN(C)C(=O)Nc1ccc2c(c1)OCO2,inactive
19,COc1ccc(NC(=O)Nc2ccc3c(c2)C(=O)N([C@@H](C)CO)C[C@H](C)[C@@H](CN(C)Cc2ccc(C(F)(F)F)cc2)OCCCC[C@@H](C)O3)cc1,active
20,C[C@@H]1CCCCO[C@@H](CN(C)C(=O)Nc2cccc3ccccc23)[C@H](C)CN([C@H](C)CO)C(=O)c2cc(NS(=O)(=O)c3ccccc3)ccc2O1,active
21,CCOC(=O)N1CCN(C[C@@H](O)Cn2c(=O)c3c(ncn3C)n(C)c2=O)CC1,inactive
22,C[C@@H]1CN([C@@H](C)CO)C(=O)c2cc(NS(=O)(=O)c3ccc(F)cc3)ccc2O[C@@H]1CN(C)C(=O)Nc1cccc2ccccc12,inactive
23,CO[C@H]1CN(C)C(=O)c2cc(NS(=O)(=O)c3ccccc3)ccc2OC[C@H](C)N(C(=O)NC(C)C)C[C@@H]1C,inactive
24,Cc1ccc(S(=O)(=O)N(C)C[C@H]2Oc3ccc(NC(=O)NC(C)C)cc3C(=O)N([C@@H](C)CO)C[C@H]2C)cc1,inactive

row,Compound,cytotoxicity call
1,COc1ccc(OCc2c(-c3ccccc3)nnn2CC(=O)NS(=O)(=O)c2cccc(C#N)c2)cc1,inactive
2,C[C@H](CO)N1C[C@H](C)[C@H](CN(C)CC2CCCCC2)OCCCC[C@H](C)Oc2ccc(NC(=O)CCCN(C)C)cc2C1=O,inactive
3,COc1ccc(NC(=O)N(C)C[C@H]2OCCCC[C@H](C)Oc3ccc(NC(=O)Cc4ccccc4)cc3C(=O)N([C@H](C)CO)C[C@H]2C)cc1,inactive
4,C[C@@H]1CN([C@@H](C)CO)C(=O)c2cc(NC(=O)Cn3cnnn3)ccc2O[C@H]1CN(C)C(=O)Nc1ccc2c(c1)OCO2,inactive
5,COc1ccc(CN(C)C[C@@H]2Oc3ccc(NC(=O)Nc4ccc(C(F)(F)F)cc4)cc3C(=O)N([C@@H](C)CO)C[C@H]2C)cc1,active
6,COc1ccc(S(=O)(=O)Nc2ccc3c(c2)CC(=O)N([C@@H](C)CO)C[C@@H](C)[C@H](CN(C)Cc2ccc(C(=O)O)cc2)O3)cc1,inactive
7,CC(=O)n1cc([C@H]2C=C(C(=O)N3CCN(C)CC3)O[C@@H](OCc3ccc(CO)cc3)C2)c2ccccc21,inactive
8,COc1ccc(NC(=O)Nc2cccc3c2O[C@H](CN(C)S(=O)(=O)c2cn(C)cn2)[C@H](C)CN([C@@H](C)CO)C3=O)cc1,inactive
9,COc1cccc(S(=O)(=O)Nc2ccc3c(c2)[C@@H]2C[C@H](CC(=O)NC4CCCCC4)O[C@@H](CO)[C@@H]2O3)c1,inactive
10,C[C@@H]1CN([C@@H](C)CO)C(=O)Cc2cc(NC(=O)Nc3cccc4ccccc34)ccc2O[C@@H]1CN(C)S(=O)(=O)c1ccc(Cl)cc1,active
11,CO[C@@H](CN(C)S(=O)(=O)c1ccc(Cl)cc1)[C@H](C)CN([C@@H](C)CO)S(=O)(=O)c1cccc(Cl)c1,inactive
12,C[C@H](CO)N1C[C@H](C)[C@H](CN(C)Cc2ccc3c(c2)OCO3)OCCCC[C@H](C)Oc2ccc(NC(=O)Nc3ccc4c(c3)OCO4)cc2C1=O,active
13,COc1ccc(S(=O)(=O)Nc2ccc3c(c2)C(=O)N([C@H](C)CO)C[C@@H](C)[C@H](CN(C)C(=O)Nc2cccc4ccccc24)OCCCC[C@@H](C)O3)cc1,inactive
14,O=C(Nc1ccccc1C(=O)O)c1nnc[nH]1,inactive
15,Cc1ccc(NC(=O)c2ccc(CN3CC[C@H](N(C)C)C3)c(C(F)(F)F)c2)cc1Nc1nccc(-c2cncnc2)n1,active
16,C[C@H](CO)N1C[C@H](C)[C@H](CN(C)Cc2ccc(Cl)c(Cl)c2)OCCCC[C@H](C)Oc2ccc(NC(=O)Nc3ccc(C(F)(F)F)cc3)cc2C1=O,active
17,COc1ccc(S(=O)(=O)N(C)C[C@@H]2Oc3c(NC(=O)Nc4c(C)noc4C)cccc3C(=O)N([C@H](C)CO)C[C@H]2C)cc1,inactive
18,C[C@@H]1CCCCO[C@@H](CN(C)Cc2ccc(C(F)(F)F)cc2)[C@@H](C)CN([C@@H](C)CO)C(=O)c2cc(NC(=O)Nc3ccc4c(c3)OCO4)ccc2O1,inactive
19,CO[C@H]1CN(C)C(=O)c2ccc(NS(C)(=O)=O)cc2OC[C@@H](C)N(C(=O)CN(C)C)C[C@@H]1C,inactive
20,C[C@H]1CN([C@@H](C)CO)C(=O)Cc2cc(NC(=O)Nc3cccc4c3CCCC4)ccc2O[C@H]1CN(C)S(=O)(=O)c1ccc(Cl)cc1,inactive
21,COCC(=O)Nc1ccc2c(c1)OC[C@H](C)N(C(=O)Cc1cccnc1)C[C@@H](C)[C@H](OC)CN(C)C2=O,inactive
22,C[C@@H]1CCCCO[C@@H](CN(C)Cc2ccc3c(c2)OCO3)[C@H](C)CN([C@H](C)CO)C(=O)c2cc(NC(=O)CCC(F)(F)F)ccc2O1,inactive

# From the antibiotic and cytotoxicity screens of Wong et al. (2023)
